The record followed here is ChEMBL document CHEMBL3433997, “St. Jude Leishmania screening dataset” (2016).

Common to all, as to type: functional
In test [1] the target is Solute carrier family 2, facilitated glucose transporter member 1 (Homo sapiens) (UniProt P11166). Put plainly: ST_JUDE_LEISH: Cytotoxicity at 2uM final concentration against transgenic Leishmania Mexicana promastigotes LmGLUT1 that are glucose transport deficient and complemented with the human glucose transporter GLUT1. Activity is measured by DNA content using SYBR green in vitro.

Test [2] has as its target Hexose transporter 1 (Plasmodium falciparum) (UniProt O97467). Briefly: ST_JUDE_LEISH: Cytotoxicity at 2uM final concentration against transgenic Leishmania Mexicana promastigotes LmPfHT that are glucose transport deficient and complemented with the Plasmodium falciparum hexose transporter. Activity is measured by DNA content using SYBR green in vitro.
The target in test [3] is Glucose transporter (Leishmania mexicana) (UniProt O61059). Put plainly: ST_JUDE_LEISH: Cytotoxicity at 2uM final concentration against transgenic Leishmania Mexicana promastigotes LmGT2 that are glucose transport deficient and complemented with the L. Mexicana glucose transporter 2. Activity is measured by DNA content using SYBR green in vitro.

The structures appear in SMILES notation.

Solute carrier family 2, facilitated glucose transporter member 1 (Homo sapiens), sequence (P11166 whole entry): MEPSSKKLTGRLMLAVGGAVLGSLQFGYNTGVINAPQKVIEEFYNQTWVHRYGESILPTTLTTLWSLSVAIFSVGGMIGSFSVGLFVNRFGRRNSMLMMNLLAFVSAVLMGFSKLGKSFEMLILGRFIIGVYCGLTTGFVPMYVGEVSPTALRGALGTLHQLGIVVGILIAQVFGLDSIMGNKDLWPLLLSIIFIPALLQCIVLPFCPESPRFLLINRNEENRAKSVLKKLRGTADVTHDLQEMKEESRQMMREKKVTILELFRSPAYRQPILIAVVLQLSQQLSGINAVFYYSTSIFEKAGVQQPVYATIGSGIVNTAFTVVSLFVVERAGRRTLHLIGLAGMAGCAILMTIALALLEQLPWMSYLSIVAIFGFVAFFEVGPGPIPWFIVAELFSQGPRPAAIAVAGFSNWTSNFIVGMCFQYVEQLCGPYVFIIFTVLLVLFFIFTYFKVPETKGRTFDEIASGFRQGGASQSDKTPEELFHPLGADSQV

As usually defined, the inhibition is the drop in the measured response relative to a control, in per cent. Consider `FC(F)(F)c1ccc2[nH]c(-c3ccc(-c4ccc(CN5CCN(c6ccncc6)CC5)cc4)cc3)nc2c1`, for which the inhibition stood at 77.4% in test [1], 85.7% in test [2] and 69% in test [3].

Regarding `c1cncc(CNc2ncc(-c3ccsc3)c(-c3nccs3)n2)c1`, the inhibition is 5.96% in test [1], 8.95% in test [2] and 7.02% in test [3].

Consider `CN(C)c1ccc(C2c3[nH]cnc3CCN2C(=O)Nc2cccc([N+](=O)[O-])c2)cc1` (stereo unspecified), for which the inhibition in test [1] was 7.55%; in test [2], 8.52%; in test [3], 1.43%.

Consider `O=C(NC1CCN(c2ccnc3ccccc23)C1)c1ccc(OC(F)(F)F)cc1` (stereo unspecified), for which the figures for the inhibition in test [1], in test [2] and in test [3] were 1.75%, 1.97% and 2.7%, respectively.

Consider `NC(=O)c1ccc(C(=O)Nc2cccc(-c3ccc(-c4nc5cc(C(F)(F)F)ccc5[nH]4)cc3)c2)cc1`, for which the inhibition in test [1] is -2.41%; in test [2], -0.2%; in test [3], -2.73%.

Consider `COc1ccccc1N1CCN(CCCCNC(=O)c2ccc(NC(=O)c3cc(Cl)cc(Cl)c3)cc2)CC1`, for which the inhibition is 2.07% in test [1], 3.24% in test [2] and 2.92% in test [3].

On to `CCc1ccc(OCc2ccccc2C(=O)Nc2ccc3nc(C)cc(N)c3c2)cc1`, for which the results for the inhibition in test [1], in test [2] and in test [3] were 2.1%, 2.87% and 1.97%, respectively.

`Fc1ccc2[nH]c(-c3ccc(-c4cccc(CN5CCN(CCN6CCOCC6)CC5)c4)cc3)nc2c1`: the inhibition in test [1] came to 4.48%; in test [2], 3.16%; in test [3] it was 1.99%.

In the case of `CCOC(=O)c1ccc(NC(=O)N[C@@H](Cc2ccccc2)C(=O)NC2CCN(Cc3ccc(O)c(OC)c3)C2)cc1` (stereo partly specified), the inhibition in test [1] was -2.58%; in test [2], -1.29%; in test [3], 3.01%.

In the case of `O=C1CSc2ccc(CNC3CCN(CCc4c(Cl)cnc5ccc(Cl)cc45)CC3)nc2N1`, the inhibition in test [1] is 0.88%; in test [2], -0.05%; in test [3] it was -1.85%.

Regarding `Cc1[nH]c2ccccc2c1C(=O)C(C)Sc1nnc(-c2ccccc2F)o1` (stereo unspecified), the inhibition in test [1] is 2.5%; in test [2], 1.95%; in test [3], 3.81%.

Turning to `c1ccc(-c2cccc(-c3ccccn3)n2)nc1`, the results for the inhibition in test [1], in test [2] and in test [3] were 3.92%, 2.46% and 2.49%, respectively.
